CYP2C9 inhib – human CYP2C9 inhibition | inhibition, % at 5 µM | CYP2C9 Supersomes, luciferin-H conversion, luminescence | hit rate 20% among 96,000 | P11712;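 active = blocking of liver enzyme CYP2C9 beyond about 50% at 5 µM, limit read from the data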
PostGolgi yeast – growth inhibition of a yeast mutant, post-Golgi transport screen; post-Golgi transport phenotypic cell assay; inhibition, % at 10 µM; hit rate 0.9% among 98,000; AID 739;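 also: yeast cells grown in 1536-well plates; yeast grown about 18 h at 30C before absorbance read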
CYP2C19 activ – cytochrome P450 2C19 (human) activation. recombinant CYP2C19, luciferin-H EGE luminescence; hits give high values; 0 = fully inhibited enzyme, 1 = untreated enzyme. activation factor at 5 µM. 96,000 tested, under 10 active. AID 1025;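 active = activation factor of at least 2 at 5 µM in the primary screen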
Target sequence (P33261 whole entry, looked up): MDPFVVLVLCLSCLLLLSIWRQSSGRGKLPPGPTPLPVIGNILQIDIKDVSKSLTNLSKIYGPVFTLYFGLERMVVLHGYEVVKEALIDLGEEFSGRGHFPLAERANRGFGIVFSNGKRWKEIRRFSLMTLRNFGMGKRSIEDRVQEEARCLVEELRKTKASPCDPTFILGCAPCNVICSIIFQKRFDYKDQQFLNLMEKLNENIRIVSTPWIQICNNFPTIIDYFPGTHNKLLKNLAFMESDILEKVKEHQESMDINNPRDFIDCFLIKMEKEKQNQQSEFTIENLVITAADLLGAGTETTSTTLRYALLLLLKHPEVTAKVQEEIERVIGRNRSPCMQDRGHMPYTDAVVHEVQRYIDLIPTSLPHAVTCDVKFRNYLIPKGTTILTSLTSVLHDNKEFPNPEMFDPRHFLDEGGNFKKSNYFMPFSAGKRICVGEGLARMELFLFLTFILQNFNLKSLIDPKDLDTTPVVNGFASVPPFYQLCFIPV
PostGolgi ctrl – yeast control strain growth, post-Golgi counter-screen; efflux-deficient yeast background strain, growth absorbance A615, 16 h; inhibition, % at 10 µM; hit rate 5% among 98,000; AID 738
CYP2C9 act – CYP2C9 (human) activation; P11712; recombinant CYP2C9, luciferin-H conversion, luminescence; hits give high values; factor 1 = untreated enzyme, 0 = blocked; activation factor at 5 µM; hit rate 1.4% among 96,000;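 active = activation factor of 2 or more for CYP2C9 at a 5 µM dose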
CYP2C19 inhib – human CYP2C19 inhibition | P33261 | CYP2C19 Supersomes, luciferin-H EGE luminescence, 30 min | inhibition, % at 5 µM | hit rate 21% among 96,000;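 active = CYP2C19 inhibition above a set limit at 5 µM in the primary screen, cut at about 50% in these data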
A number is an active result; – = inactive; · = no result given. Sampled rows, rich in hits. Any-hit rate of the full collection: about 32%. Rule as the data show it, unless noted: active = inhibition above about 30%; inactive = the rest.

SMILES | CYP2C9 inhib | PostGolgi yeast | CYP2C19 activ | PostGolgi ctrl | CYP2C9 act | CYP2C19 inhib
C/C(CC(=O)Nc1cc(Cl)ccc1Cl)=N\NC(=O)c1ccco1 | – | – | – | – | – | –
Cc1ccc(-c2nc3c(=O)n(C)c4ccccc4c3o2)cc1 | – | – | – | 77 | – | –
Cc1ccc(S(=O)(=O)N2CCC(C(=O)NCCc3ccc(S(N)(=O)=O)cc3)CC2)cc1 | – | – | – | – | – | –
CCOC(=O)C1C(=O)NC(N2CCN(CC)CC2)=NC1c1ccccc1 (stereo not given) | – | – | – | – | – | –
COc1ccc(NCN2C(=O)CCC2=O)cc1 | – | – | – | – | – | –
Cc1nc2nc(-c3ccc(Cl)cc3)[nH]n2c(=O)c1C | – | – | – | – | – | –
COc1ccc2c(c1)C1(Nc3ccccc3C(=O)N1c1ccccc1)C(=O)N2 (stereo not given) | 87.1 | – | – | – | – | –
Cn1cnnc1SC(C(=O)Nc1ccc(F)cc1)c1ccccc1 (stereo not given) | – | – | – | – | – | –
CC(=O)Nc1cc(-c2ccccc2)ccc1O | – | – | – | – | – | –
CCN(CC)c1cnn(C/C(=N\OC)c2ccc(Cl)cc2)c(=O)c1Br | 94.4 | – | – | – | – | 97.1
CO/N=C/NC(=O)C1=NOC(CNc2ncc(C(F)(F)F)cc2Cl)C1 (stereo not given) | – | – | – | – | – | 75
O=c1sc2ccccc2n1COc1ccccc1 | 59 | · | – | · | – | 89
CCOc1ccccc1N(C(=O)c1snc(C(N)=O)c1N)C(C(=O)NCCC(C)C)c1ccco1 (stereo not given) | 50.1 | – | – | – | – | –
O=C(Nc1ccccc1C(=O)N1CCCC1)c1cccc(S(=O)(=O)N2CCCCC2)c1 | – | – | – | – | – | –
C/C(Cl)=C/Cn1c(=O)c2c(nc(Br)n2Cc2ccccc2)n(C)c1=O | – | – | – | – | – | –
CCOc1cccc(CNc2ccc(O)cc2)c1OCc1ccc(Cl)cc1Cl | – | – | – | – | – | –
O=C(CN1C(=O)NC2(CCc3ccccc32)C1=O)Nc1ccc(N2CCOCC2)cc1 (stereo not given) | – | – | – | – | – | –
Cn1c(=O)n(-c2ccc(Cl)cc2)c(=O)c2c3c(sc21)COC(C)(C)C3 | – | – | – | – | – | –
Cc1nn(C(=O)c2cccnc2)c(C)c1Sc1ccc(Br)cc1 | – | – | – | 33 | – | 70
COC(=O)Cc1[nH]nc2c1C(C1C=CCCC1)C(C#N)=C(N)O2 (stereo not given) | 60 | – | – | – | – | 70
CCOC(=O)c1c(C)nn(Cc2ccccc2)c1N | – | – | – | – | – | –
Cc1ccc(C2CC(=O)N3CN(c4ccc(Br)cc4)CSC3=C2C#N)o1 (stereo not given) | 98 | – | – | – | – | 90
O=c1[nH][nH]c(-c2ccccc2)c1C=Nc1ccc(Cl)cc1 | – | – | – | – | – | –
COc1cc(NC(=O)CSc2nnc(C)s2)cc(OC)c1 | – | – | – | – | – | 52
CO/N=C(/CS(=O)Cc1ccccc1Cl)c1ccc(Cl)cc1Cl (stereo not given) | – | – | – | 30 | – | 83
SMILES | CYP2C9 inhib | PostGolgi yeast | CYP2C19 activ | PostGolgi ctrl | CYP2C9 act | CYP2C19 inhib
CCOc1ccc(S(=O)(=O)N(C)C)cc1-c1nc2c(C(C)(C)C)nn(C)c2c(=O)[nH]1 | – | – | – | – | – | –
Cc1ccc(S(=O)(=O)Cn2nnnc2C(c2ccccn2)N2CCN(c3ccccc3)CC2)cc1 (stereo not given) | 68 | – | – | – | – | 72
Cc1c(N2C(=O)/C(=C/c3ccccc3)SC2=S)c(=O)n(-c2ccccc2)n1C | – | – | – | – | – | –
Clc1ccc(CSc2nnc(-c3ccccn3)n2Cc2ccco2)c(Cl)c1 | – | – | – | 52.1 | – | –
O=C(O)CCN1C(=O)/C(=C\c2ccc(-c3nc4ccccc4s3)o2)SC1=S | – | – | – | – | – | –
Cc1nc(S(=O)(=O)c2cccc(Cl)c2)nc2c1CCC2 | – | – | – | – | 2.7 | –
CC(=O)/C(=C/Nc1ccc(Oc2ccccc2)cc1)c1ccccc1 | 89 | – | – | – | – | 68
CCOC(=O)c1[nH]nc(N)c1NC(=O)c1ccc(Cl)cc1Cl | · | – | · | – | · | ·
Cc1nn(-c2ccccc2)c2c1C(c1c(C)[nH]c(C#N)c1C)C(C#N)=C(N)O2 (stereo not given) | 87.0 | – | – | – | – | 74.0
Cc1ccc(-c2nnn(CC(=O)NCC3COCCO3)n2)o1 (stereo not given) | – | – | – | – | – | –
CC1(C)Cc2nc3sc4c(SCC(=O)NCc5ccccc5)ncnc4c3cc2CO1 | 73 | – | – | – | – | 83
O=C1CCN(C(=O)Nc2ccccc2Cl)N1 | – | – | – | – | – | –
Cc1ccc(-c2nc(-c3cccnc3)no2)c(C)c1 | – | – | – | – | – | 52.4
CC(=O)c1cccc(NC(=O)CN(c2ccc(C)cc2)S(=O)(=O)c2cccc3nonc23)c1 | 72 | – | – | 34 | – | –
CC1CCN(C(c2ccc(N(C)C)cc2)c2nnnn2C(C)(C)C)CC1 (stereo not given) | – | – | – | – | – | 60
CCCCOc1ccc(OCCNS(=O)(=O)N(C)C)cc1 | – | – | – | – | – | 54
CC(C)COCC1CC2(CC(C)(c3csc(N)n3)OC2=O)C(=O)O1 (stereo not given) | – | – | – | – | – | –
O=C(CCNS(=O)(=O)c1cccs1)Nc1nccs1 | – | – | – | – | – | –
CCOC(=O)N1CCN(C(=O)c2ccc(C#CC3(O)CCCCC3)cc2)CC1 | – | – | – | – | – | –
O=C1NC(c2ccccc2)=C(c2nc3ccccc3s2)C(c2ccc(F)cc2)N1 (stereo not given) | 50.4 | – | – | 41.1 | – | 54.8
Cc1ccc(C(=O)c2cc([N+](=O)[O-])ccc2N2CCN(C)CC2)cc1 | – | – | – | – | – | –
Cc1ccc(C(=O)N2CCSCC2)cc1 | – | – | – | – | – | –
N#CCCn1c(SCC(=O)NCCc2ccc(F)cc2)nc2ccccc21 | – | – | – | – | – | 82.5
Cc1cc(NC(=O)c2sccc2C)n(-c2cccc(Cl)c2)n1 | 52 | – | – | – | – | 96
CN(C)S(=O)(=O)c1ccc(C(=O)Nc2cccc(C(=O)O)c2)cc1 | – | – | – | – | – | –
SMILES | CYP2C9 inhib | PostGolgi yeast | CYP2C19 activ | PostGolgi ctrl | CYP2C9 act | CYP2C19 inhib
COC(=O)c1ccc(NC(=O)CSc2nnc(CNc3ccc(F)cc3)n2C)cc1 | – | – | – | – | – | –
O=C(Cn1c(=O)n(Cc2ccco2)c(=O)c2cc(Cl)ccc21)NCC1CCCO1 (stereo not given) | – | – | – | – | – | –
Cc1c(N=Cc2nc3ccccc3[nH]2)c(=O)n(-c2ccccc2)n1C | – | – | – | – | – | –
Cc1nn(Cc2ccccc2)c(C)c1NC(=O)c1cc(-c2cccs2)on1 | 63 | – | – | – | – | –
CC1CCCCN1C(=O)Cn1nnc(-c2cccnc2)n1 (stereo not given) | · | – | · | – | · | ·
COc1cccc(N(CC(=O)NC(C)(C)C)C(=O)C2CSC(=O)C2)c1 (stereo not given) | – | – | – | – | – | –
COc1cccc2c1N1C(=O)c3c(C(=O)O)cccc3C1CC2(C)C (stereo not given) | 70.2 | – | – | – | – | –
CCn1cc(C(=O)N2CCN(c3cccc(Cl)c3)CC2)c2cc(OC)c(OC)cc2c1=O | 80 | – | – | – | – | 76

Assay outcomes from PubChem BioAssay.
